Reference: PubChem BioAssay
Calls of active or inactive are those of the source.

Experiments:
[1] = system: Plasmodium falciparum Sir2 (PF13_0152, Sir2A); assay: pfSir2 binders on small-molecule microarrays, primary screen, biochemical, small-molecule microarray, 635 nm fluorescence (AID 1098); settings: small-molecule microarray binding, fluorescence 635 nm; higher = more signal;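 note: score merges spot fluorescence intensity with its signal-to-noise ratio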
[2] = small-molecule microarray binders of probe aDKK1, primary screen, biochemical, biotinylated probe, 635/667 nm fluorescence (AID 1099); settings: higher = more signal;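 note: score merges 667nm spot fluorescence with signal to noise across triplicate slides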
[3] = small-molecule microarray binders of probe aCHRDL2, primary screen, biochemical, biotinylated probe, 635/667 nm fluorescence (AID 1100); settings: higher = more signal
[4] = splicing luciferase reporter signal modulators, primary screen, spliceosome inhibition project, cell-based, HEK293, splice +/- reporter (AID 1101); settings: luminescence, 24 h, higher = more signal, called active from +8 up or from −8 down;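 note: HEK293 cells carrying a splicing-competent luciferase reporter gene; test concentration not given here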
[5] = molecular target: Fibroblast growth factor 10 (Homo sapiens) (UniProt O15520); assay: FGF10 binders on small-molecule microarrays, primary screen, biochemical, small-molecule microarray, 635 nm fluorescence (AID 1102); settings: FGF10 binding, fluorescence 635 nm, higher = more signal
[6] = system: glycogen synthase kinase-3 (GSK3A per assay name; protocol says GSK3B); assay: GSK3 binders on small-molecule microarrays, primary screen, biochemical, small-molecule microarray, 635 nm fluorescence, GSK3A (AID 1103); settings: small-molecule microarray binding, fluorescence 635 nm; higher = more signal; note: the record names both GSK3A and GSK3B
[7] = molecular target: Epidermal growth factor receptor (Homo sapiens) (UniProt P00533); assay: EGFR binders on small-molecule microarrays, primary screen, biochemical, small-molecule microarray, 635 nm fluorescence (AID 1104); settings: EGFR binding, higher = more signal;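 note: score merges 667 nm emission intensity with spot signal to noise over triplicate slides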
[8] = molecular target: Follistatin-related protein 3 (Homo sapiens) (UniProt O95633); assay: FSTL3 binders on small-molecule microarrays, primary screen, biochemical, small-molecule microarray, 635 nm fluorescence (AID 1105); settings: FSTL3 binding, higher = more signal;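 note: score merges emission near 667 nm and signal to noise per printed spot across three slides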
[9] = molecular target: Dickkopf-related protein 1 (Homo sapiens) (UniProt O94907); assay: DKK1 binders on small-molecule microarrays, primary screen, biochemical, small-molecule microarray, 635 nm fluorescence scan (AID 1106); settings: DKK1 binding, higher = more signal;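 note: score merges emission near 667 nm with signal to noise over three replicate slides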
[10] = system: Inhibin beta A chain (activin A); assay: INHBA (activin A) binders on microarrays, primary screen, biochemical, small-molecule microarray, 635 nm fluorescence scan (AID 1107); settings: small-molecule microarray binding, higher = more signal;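 note: mouse activin A protein probed at 4.33 µg/mL on printed slides; score merges bound-protein fluorescence near 667 nm with spot signal-to-noise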
[11] = system: Human papillomavirus type 1a protein E7 (residues 44-93); assay: HPV1a E7 fragment binders on microarrays, primary screen, biochemical, small-molecule microarray, residues 44-93, 635 nm fluorescence (AID 1108); settings: small-molecule microarray binding, fluorescence 635 nm; higher = more signal;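 note: E7 fragment applied at 1 µg/mL in TBST for 1 h at 4 C; score combines spot fluorescence with its signal to noise ratio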
[12] = modulators of HCV replicon luciferase signal, primary screen, HCV replication inhibitor project, Huh7 cells, luciferase reporter (AID 1109); settings: 48 h, higher = more signal;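 note: huh7 hepatoma cells harbouring a luciferase neomycin HCV replicon reporter; luciferase luminescence as measure of HCV replicon replication; test concentration not given here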
[13] = molecular target: Left-right determination factor 2 (Homo sapiens) (UniProt O00292); assay: LEFTY2 binders on small-molecule microarrays, primary screen, biochemical, small-molecule microarray, 635 nm fluorescence scan (AID 1110); settings: LEFTY2 binding, higher = more signal
[14] = molecular target: Calmodulin-1 (Homo sapiens) (UniProt P0DP23); assay: CALM1 binders on microarrays, EGTA buffer, profiling panel, biochemical, small-molecule microarray, Cy5-labelled CALM1 (AID 1111); settings: Cy5-CALM1 binding fluorescence, higher = more signal;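 note: labelled calmodulin applied in Tris saline Tween buffer holding calcium plus EGTA and DTT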
[15] = molecular target: Calmodulin-1 (Homo sapiens) (UniProt P0DP23); assay: calcium-bound CALM1 binders on microarrays, profiling panel, artefact control for SMM control-protein annotation, biochemical, small-molecule microarray, Cy5-labelled CALM1, plus calcium (AID 1112); settings: Cy5-CALM1 binding fluorescence, higher = more signal;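 note: score merges spot fluorescence with signal to noise from triplicate slides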
[16] = small-molecule microarray binders of probe aWnt5a, primary screen, biochemical, biotinylated probe, 635/667 nm fluorescence (AID 1113); settings: higher = more signal;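 note: score merges 667 nm fluorescence intensity with signal-to-noise per printed feature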
[17] = small-molecule microarray binders of probe aShh, primary screen, biochemical, biotinylated probe, 635/667 nm fluorescence (AID 1114); settings: higher = more signal;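 note: probe is biotin-labelled aShh protein from a stem cell growth factor screen; measures binding of labelled protein to compounds printed on the slide; score merges feature fluorescence at 667 nm with signal-to-noise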
[18] = small-molecule microarray binders of probe aNog, primary screen, biochemical, biotinylated probe, 635/667 nm fluorescence (AID 1115); settings: higher = more signal;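 note: probe is biotinylated aNog protein used at 0.15 µg/mL for 1 h at 4 C; z-score combines 667 nm fluorescence of each spot with its signal to noise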
[19] = molecular target: Torsin-1A-interacting protein 1 (Homo sapiens) (UniProt Q5JTV8); assay: LAP1 binders from COS7 cell lysate, primary screen, small-molecule microarray, 635/667 nm fluorescence (AID 1116); settings: COS7-hLAP1 lysate binding, 635 nm fluorescence, higher = more signal
[20] = molecular target: Alpha-bungarotoxin (Bungarus multicinctus) (UniProt P60615); assay: alpha-bungarotoxin binders on microarray, profiling panel, artefact control for SMM control protein annotation, biochemical, small-molecule microarray, Alexa647 label, 635/667 nm fluorescence (AID 1117); settings: alpha-BTX-A647 binding fluorescence, higher = more signal
Chain of Alpha-bungarotoxin (Bungarus multicinctus) (P60615 whole entry, looked up): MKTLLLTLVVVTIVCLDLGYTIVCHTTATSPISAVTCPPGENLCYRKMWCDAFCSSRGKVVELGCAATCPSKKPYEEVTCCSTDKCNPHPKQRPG

Chain of Left-right determination factor 2 (Homo sapiens) (O00292 whole entry, looked up): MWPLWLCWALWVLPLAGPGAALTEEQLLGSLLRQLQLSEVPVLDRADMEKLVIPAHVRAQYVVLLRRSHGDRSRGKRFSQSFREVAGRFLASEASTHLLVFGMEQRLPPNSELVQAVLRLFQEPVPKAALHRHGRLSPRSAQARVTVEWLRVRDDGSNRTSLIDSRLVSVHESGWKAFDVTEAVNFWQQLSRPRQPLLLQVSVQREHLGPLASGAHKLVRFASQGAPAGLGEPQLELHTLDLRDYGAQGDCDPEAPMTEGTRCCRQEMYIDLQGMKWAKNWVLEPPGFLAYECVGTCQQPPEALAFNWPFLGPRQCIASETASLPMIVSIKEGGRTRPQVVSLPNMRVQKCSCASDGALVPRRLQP
Chain of Fibroblast growth factor 10 (Homo sapiens) (O15520 whole entry, looked up): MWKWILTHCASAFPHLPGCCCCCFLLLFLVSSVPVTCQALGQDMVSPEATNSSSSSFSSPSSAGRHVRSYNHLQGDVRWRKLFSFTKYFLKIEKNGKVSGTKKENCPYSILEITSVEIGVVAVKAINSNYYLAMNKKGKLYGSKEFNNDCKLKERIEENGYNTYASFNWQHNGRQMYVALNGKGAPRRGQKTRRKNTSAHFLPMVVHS
Chain of Follistatin-related protein 3 (Homo sapiens) (O95633 whole entry, looked up): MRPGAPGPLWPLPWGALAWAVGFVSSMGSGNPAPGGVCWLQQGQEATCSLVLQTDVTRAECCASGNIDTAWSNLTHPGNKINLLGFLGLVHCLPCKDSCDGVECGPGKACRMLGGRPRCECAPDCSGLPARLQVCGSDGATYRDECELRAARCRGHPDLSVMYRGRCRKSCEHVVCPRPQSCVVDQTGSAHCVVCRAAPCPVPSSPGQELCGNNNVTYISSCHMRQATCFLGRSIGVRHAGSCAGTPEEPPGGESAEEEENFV
Chain of Epidermal growth factor receptor (Homo sapiens) (P00533 whole entry, looked up): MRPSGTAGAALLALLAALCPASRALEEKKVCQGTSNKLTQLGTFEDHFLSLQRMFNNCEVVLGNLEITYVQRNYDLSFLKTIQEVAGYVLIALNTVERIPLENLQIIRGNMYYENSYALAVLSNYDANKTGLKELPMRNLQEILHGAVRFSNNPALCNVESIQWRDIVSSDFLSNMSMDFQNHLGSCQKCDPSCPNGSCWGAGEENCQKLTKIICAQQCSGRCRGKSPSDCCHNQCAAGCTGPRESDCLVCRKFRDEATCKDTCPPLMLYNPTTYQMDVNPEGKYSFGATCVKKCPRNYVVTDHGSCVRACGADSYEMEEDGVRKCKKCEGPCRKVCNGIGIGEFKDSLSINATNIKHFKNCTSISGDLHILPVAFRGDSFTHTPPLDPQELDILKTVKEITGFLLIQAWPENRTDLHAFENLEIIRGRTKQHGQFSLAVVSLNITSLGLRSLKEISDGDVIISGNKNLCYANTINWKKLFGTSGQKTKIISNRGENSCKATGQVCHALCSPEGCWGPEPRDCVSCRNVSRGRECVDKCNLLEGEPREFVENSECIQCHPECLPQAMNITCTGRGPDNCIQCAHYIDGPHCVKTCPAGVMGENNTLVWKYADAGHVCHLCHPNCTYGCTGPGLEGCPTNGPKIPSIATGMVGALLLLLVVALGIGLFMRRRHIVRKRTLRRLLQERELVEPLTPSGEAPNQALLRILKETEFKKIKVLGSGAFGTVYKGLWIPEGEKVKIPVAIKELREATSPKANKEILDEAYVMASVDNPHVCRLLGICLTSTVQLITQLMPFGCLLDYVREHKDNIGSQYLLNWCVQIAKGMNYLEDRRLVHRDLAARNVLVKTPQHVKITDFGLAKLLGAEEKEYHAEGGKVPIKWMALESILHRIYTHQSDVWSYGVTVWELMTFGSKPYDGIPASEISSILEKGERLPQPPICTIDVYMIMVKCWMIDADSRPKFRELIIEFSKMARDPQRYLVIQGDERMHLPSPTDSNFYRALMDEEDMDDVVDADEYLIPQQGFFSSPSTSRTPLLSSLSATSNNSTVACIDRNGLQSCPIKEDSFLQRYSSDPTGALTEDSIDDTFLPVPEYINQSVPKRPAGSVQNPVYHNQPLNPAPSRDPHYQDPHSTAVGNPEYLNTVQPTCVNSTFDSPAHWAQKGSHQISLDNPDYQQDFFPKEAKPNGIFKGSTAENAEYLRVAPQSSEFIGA
Chain of Torsin-1A-interacting protein 1 (Homo sapiens) (Q5JTV8 whole entry, looked up): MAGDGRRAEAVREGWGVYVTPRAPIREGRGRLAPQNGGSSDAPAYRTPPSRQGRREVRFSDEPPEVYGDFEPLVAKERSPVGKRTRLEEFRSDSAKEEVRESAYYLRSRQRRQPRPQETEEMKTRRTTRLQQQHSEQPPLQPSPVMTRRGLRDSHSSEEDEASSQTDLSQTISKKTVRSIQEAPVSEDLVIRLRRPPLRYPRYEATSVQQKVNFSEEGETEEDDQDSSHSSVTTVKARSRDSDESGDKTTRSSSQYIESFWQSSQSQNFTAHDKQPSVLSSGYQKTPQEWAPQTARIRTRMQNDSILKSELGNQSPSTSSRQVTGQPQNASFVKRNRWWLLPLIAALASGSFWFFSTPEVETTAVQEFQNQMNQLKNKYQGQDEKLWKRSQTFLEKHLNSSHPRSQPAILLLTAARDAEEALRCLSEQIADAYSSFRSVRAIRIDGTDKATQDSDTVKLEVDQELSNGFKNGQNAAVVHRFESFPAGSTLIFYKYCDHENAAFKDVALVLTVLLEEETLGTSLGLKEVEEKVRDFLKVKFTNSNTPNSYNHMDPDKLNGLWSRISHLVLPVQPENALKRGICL
Chain of Dickkopf-related protein 1 (Homo sapiens) (O94907 whole entry, looked up): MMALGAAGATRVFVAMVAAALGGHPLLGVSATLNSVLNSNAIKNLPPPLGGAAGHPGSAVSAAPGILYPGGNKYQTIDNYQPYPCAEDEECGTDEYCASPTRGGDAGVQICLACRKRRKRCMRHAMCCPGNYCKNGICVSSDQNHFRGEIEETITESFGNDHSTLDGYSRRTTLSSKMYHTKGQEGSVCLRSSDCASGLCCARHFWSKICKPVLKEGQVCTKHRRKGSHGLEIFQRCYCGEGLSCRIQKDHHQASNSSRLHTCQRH

Structure (SMILES)	composite z-score [1]	composite z-score [2]	composite z-score [3]	z-score [4]	composite z-score [5]	composite z-score [6]	composite z-score [7]	composite z-score [8]	composite z-score [9]	composite z-score [10]	composite z-score [11]	z-score [12]	composite z-score [13]	composite z-score [14]	composite z-score [15]	composite z-score [16]	composite z-score [17]	composite z-score [18]	composite z-score [19]	composite z-score [20]
C=CCC(OC(C)=O)[C@@H]1[C@@H](N(Cc2cccc3ccccc23)C(=O)c2cccc3ccccc23)c2cc(OCCCO)ccc2N1C(=O)Cc1ccc(OC)cc1 (stereo not given in full)	0.387	0.15	0.213	-2.53 (inactive)	0.481	0.311	0.129	0.478	0.388	1.18	-0.37	-0.348	0.384	0.293	0.394	-0.0107	0.0284	0.466	0.703	0.549
CCCNC(=O)[C@@H]1c2ccccc2C(=O)N(Cc2cc(C(F)(F)F)cc(C(F)(F)F)c2)[C@H]1c1ccc(CO)cc1	1.23	0.829	0.803	-0.443 (inactive)	0.238	0.459	-0.112	0.268	-0.196	0.0686	0.35	-0.392	-0.402	0.394	0.544	-0.146	0.188	0.527	0.238	1.22
COCCCNC(=O)[C@@]1(Cc2ccccc2CN=[N+]=[N-])COC(c2ccc(OCCCO)cc2)=N1	1.59	1.28	1.39	-0.807 (inactive)	1.38	0.266	-0.474	-0.0087	-1.58	0.731	0.989	-1.97	-0.645	1.78	0.96	0.299	0.454	1.75	2.45	0.911
CC(C)C[C@@H]1NC(=O)[C@H]2C[C@@H](C(=O)NCCCC[N+](C)(C)C)[C@@H](c3cccc(OCCO)c3)N2C1=O	0.812	0.0877	-0.409	-1.02 (inactive)	0.756	-0.285	0.0727	0.965	1.23	-0.125	-1.55	-1.48	0.673	-0.144	0.75	-0.148	-0.0722	0.327	1.19	-0.491
COc1ccc([Si](C)(C)[C@@H]2[C@@H](CCn3cc([C@H](O)c4ccccc4)nn3)O[C@]3(C(=O)N(C)c4c(Br)cc(C)cc43)[C@H]2C)cc1	-0.384	0.041	0.703	-3.07 (inactive)	0.0565	-0.755	-0.212	-0.395	-0.248	0.206	-1.29	-4.23	0.287	-0.0327	0.0747	-0.157	-0.0991	-0.169	0.184	0.178
CC(C)(C)OC(=O)CC[C@@]12N=C(c3ccc(OCCCO)cc3)O[C@@H]1c1ccccc1N(Cc1ccccc1)C2=O	0.727	0.692	1.05	-0.00084 (inactive)	0.732	1.19	-0.244	0.51	0.117	1.14	-0.0568	-2.38	-0.202	0.61	0.621	-0.0327	0.138	0.943	0.786	1.36
C=C(COC)/C(=C/C[C@H](OC(C)=O)c1ccc(CO)o1)c1cnc2ccccc2c1	1.05	0.0967	0.131	-1.03 (inactive)	0.979	1.29	0.477	1.48	0.639	1.61	0.729	-1.18	0.149	0.143	-0.387	-0.0445	0.0893	0.186	0.845	2.83
CC(C)NC(=O)[C@@H]1c2ccccc2C(=O)N(Cc2cc(F)cc(C(F)(F)F)c2)[C@H]1c1ccc(CO)cc1	1.51	0.478	0.94	-1.05 (inactive)	-0.535	-0.825	-0.979	-1.17	-0.833	-0.476	0.719	0.32	-0.556	0.343	0.916	-0.25	-0.321	0.27	0.0026	-0.948
CO[C@H]1O[C@H](CO)[C@@H](OC(=O)Nc2ccccc2)[C@H](OC(=O)Nc2ccccc2-c2ccccc2)[C@@H]1OC(=O)Nc1ccccc1-c1ccccc1	1.36	0.318	0.464	-1.05 (inactive)	1.19	1.32	0.561	1.16	0.621	0.522	0.781	-3.09	0.986	1.95	0.357	0.131	1.85	1.59	1.1	2.77
O=c1n(-c2ccccc2)c(=O)n2n1CC(COc1ccccc1)=C1[C@@H](CCc3ccccc3)OB(O)C[C@@H]12	0.812	-0.178	-0.482	-1.14 (inactive)	1.02	0.59	0.235	0.728	0.488	0.0187	0.398	-1.91	0.41	0.0534	0.205	0.0181	0.277	-0.118	0.684	1.17
